# Data: PubChem BioAssay (NCI)
# “And” between values parts separate entries of the source, which are not always exact repeats. Equal values may be shown once. About 83,000 compounds went through this panel and 20% of them were active in at least one assay; those are over-represented in the sample as a whole.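 Cell lines were cultured in 96-well plates, exposed to a single compound concentration, and assessed for percent growth 48 hours later.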 The source made the active and inactive calls. How the source made its calls: active means growth percent below 10; inactive means the rest.
# Columns and labels:
# Test in all cases: NCI-60 one-dose screen, 48 h (100 = growth as untreated, 0 = no growth, -100 = all killed)
# [1] = test system: HCT-15 colon; settings: 10 µM unless noted
# [2] = test system: SNB-75 CNS; settings: 10 µM unless noted
# [3] = test system: SNB-19 CNS; settings: 10 µM unless noted
# [4] = test system: U251 CNS; settings: 10 µM unless noted
# [5] = test system: PC-3 prostate; settings: 10 µM unless noted
# [6] = test system: SK-MEL-5 melanoma; settings: 10 µM unless noted
# [7] = test system: SK-MEL-28 melanoma; settings: 10 µM unless noted
# [8] = test system: SK-MEL-2 melanoma; settings: 10 µM unless noted
# [9] = test system: EKVX NSCLC; settings: 10 µM unless noted
# [10] = test system: SN12C renal; settings: 10 µM unless noted
# [11] = test system: UO-31 renal; settings: 10 µM unless noted
# [12] = test system: TK-10 renal; settings: 10 µM unless noted
# [13] = test system: ACHN renal; settings: 10 µM unless noted
# [14] = test system: CAKI-1 renal; settings: 10 µM unless noted
# [15] = test system: A498 renal; settings: 10 µM unless noted
# [16] = test system: CCRF-CEM leukemia; settings: 10 µM unless noted
# [17] = test system: MOLT-4 leukemia; settings: 10 µM unless noted
# [18] = test system: UACC-62 melanoma; settings: 10 µM unless noted
# [19] = test system: LOX IMVI melanoma; settings: 10 µM
smiles,measurement,setting,value
CN1CCC(c2ccccc2)(c2ccccc2)C(=O)C1,growth,[1],70.2% (inactive)
same,growth,[2],58% (inactive)
same,growth,[3],90.7% (inactive)
same,growth,[4],91.3% (inactive)
same,growth,[5],85.7% (inactive)
same,growth,[6],97.7% (inactive)
same,growth,[7],119% (inactive)
same,growth,[8],122% (inactive)
same,growth,[9],47.3% (inactive)
same,growth,[10],101% (inactive)
same,growth,[11],68.9% (inactive)
same,growth,[12],76.4% (inactive)
same,growth,[13],102% (inactive)
same,growth,[14],71.2% (inactive)
same,growth,[15],106% (inactive)
same,growth,[16],29.1% (inactive)
same,growth,[17],92.7% (inactive)
Cc1ccc(NC2=CC(=O)C(=O)c3ccccc32)cc1,growth,[1],11.2% (inactive)
same,growth,[2],-18.7% (active)
same,growth,[3],28.4% (inactive)
same,growth,[4],15.4% (inactive)
same,growth,[6],-98.4% (active)
same,growth,[18],-33.9% (active)
same,growth,[19],0.472% (active)
same,growth,[7],-23.5% (active)
same,growth,[8],4.01% (active)
same,growth,[9],73% (inactive)
same,growth,[10],-39.2% (active)
same,growth,[11],-18.4% (active)
same,growth,[12],42.4% (inactive)
same,growth,[13],21.9% (inactive)
same,growth,[14],35.5% (inactive)
same,growth,[15],63.2% (inactive)
same,growth,[16],27% (inactive)
same,growth,[17],28.7% (inactive)
C[C@@H]1CCC([C@@H](C)[C@H]2CC[C@H]3[C@@H]4CC[C@H]5C[C@@H](O)CC[C@]5(C)[C@H]4CC[C@]23C)=NC1,growth,[18],-45.8% [100 µM] (active) and -54.1% [100 µM] (active)
same,growth,[12],27.5% [100 µM] (inactive) and -69% [100 µM] (active)
Cc1ccc(NC(=S)C#N)cc1Cl,growth,[18],-35.5% [100 µM] (active) and -95.7% [100 µM] (active)
same,growth,[12],7.58% [100 µM] (active) and -53.9% [100 µM] (active)
CCOC(=O)C1C(C(C)C)C2(C#N)C(=N)OC1(C)C2(C#N)C#N (stereo not drawn),growth,[18],-51.6% [100 µM] (active) and -86.9% [100 µM] (active)
same,growth,[12],5.66% [100 µM] (active) and -73.8% [100 µM] (active)
O=C(CCc1ccccc1)ON1C(=S)NC(c2ccccc2)(c2ccccc2)C1=S,growth,[18],-47.5% [100 µM] (active) and -5.8% [100 µM] (active)
same,growth,[12],-6.92% [100 µM] (active) and -21.7% [100 µM] (active)
O=C(O)CCCOc1cc(-c2ccccc2F)nc2cc3c(cc12)OCO3,growth,[18],11.6% [100 µM] (inactive) and -54.7% [100 µM] (active)
same,growth,[12],53.8% [100 µM] (inactive) and 2.37% [100 µM] (active)
CC1=CC[C@@H]2[C@@H](CC[C@@]2(C)O)C(C)(C)[C@H]1CC[C@@H]1[C@@]2(C)CCC(=O)C(C)(C)O[C@@H]2CC[C@]1(C)O,growth,[12],10.2% [100 µM] (inactive) and -99.3% [100 µM] (active)
C=c1c2ccccc2oc2nc3[nH]c(N)c(C#N)c(N)c3c(=N)c12,growth,[18],44.5% [100 µM] (inactive) and 0.738% [100 µM] (active)
same,growth,[12],43.9% [100 µM] (inactive) and -12.1% [100 µM] (active)
C=C1C(=O)C2=CC1CCC(=O)C1(C)CCC(OC(C)=O)C(C)(C)C1CC2O (stereo not drawn),growth,[18],-95.4% [100 µM] (active) and -100% [100 µM] (active)
same,growth,[12],-96% [100 µM] (active) and -89.5% [100 µM] (active)
COc1ccc(Nc2nc3ccc(C(F)(F)F)cc3nc2C(=O)O)cc1,growth,[12],-10.5% [100 µM] (active) and -93.8% [100 µM] (active)
N=C1C(=N)c2ccccc2-c2ccccc21,growth,[18],53.6% [100 µM] (inactive) and -56.4% [100 µM] (active)
same,growth,[12],51.2% [100 µM] (inactive) and 3.24% [100 µM] (active)
